A short description of test [1]: qHTS assay to identify small molecule antagonists of the glucocorticoid receptor (GR) signaling pathway - cell viability counter screen (AID 720693). Further: nearly all actives have a fitted effect of over 55% in size. For orientation: In qHTS, concentration-response curves come from the screen itself.
The nature of test [2]: qHTS assay for identifying genotoxic compounds that show differential cytotoxicity against isogenic chicken DT40 cell lines with known DNA damage response pathways - wild type cell line (AID 743012). Further: nearly all actives have a fitted effect of over 60% in size. Further: potency means the concentration at half of the fitted maximal effect. A digest of the protocol:
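300 wt DT40 cells/well; cpd (DMSO) pintool-transferred after ~0.5 h at 37 C/5% CO2; 40 h incubation; CellTiter-Glo added, 30 min RT; luminescence read.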

Test [3] in a line: qHTS assay to identify small molecule antagonists of the androgen receptor (AR) signaling pathway - cell viability counter screen (AID 743033; further: nearly all actives have a fitted effect of over 45% in size).
Test [4] deals with Androgen receptor (Homo sapiens) (UniProt P10275). The test is described as follows: qHTS assay to identify small molecule antagonists of the androgen receptor (AR) signaling pathway (AID 743035; active means well fitted inhibition curve with a large enough effect in the signal ratio in the repeat runs, not every such curve was filed as active; the % refers to the signal ratio). In a few lines: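 In this cell-based reporter screen, compounds were tested in concentration series against R1881-activated HEK293 cells expressing beta-lactamase under UAS control; after 16 h at 37C, FRET substrate was added and fluorescence read 2 h later.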
Androgen receptor (Homo sapiens), sequence (P10275 whole entry, looked up): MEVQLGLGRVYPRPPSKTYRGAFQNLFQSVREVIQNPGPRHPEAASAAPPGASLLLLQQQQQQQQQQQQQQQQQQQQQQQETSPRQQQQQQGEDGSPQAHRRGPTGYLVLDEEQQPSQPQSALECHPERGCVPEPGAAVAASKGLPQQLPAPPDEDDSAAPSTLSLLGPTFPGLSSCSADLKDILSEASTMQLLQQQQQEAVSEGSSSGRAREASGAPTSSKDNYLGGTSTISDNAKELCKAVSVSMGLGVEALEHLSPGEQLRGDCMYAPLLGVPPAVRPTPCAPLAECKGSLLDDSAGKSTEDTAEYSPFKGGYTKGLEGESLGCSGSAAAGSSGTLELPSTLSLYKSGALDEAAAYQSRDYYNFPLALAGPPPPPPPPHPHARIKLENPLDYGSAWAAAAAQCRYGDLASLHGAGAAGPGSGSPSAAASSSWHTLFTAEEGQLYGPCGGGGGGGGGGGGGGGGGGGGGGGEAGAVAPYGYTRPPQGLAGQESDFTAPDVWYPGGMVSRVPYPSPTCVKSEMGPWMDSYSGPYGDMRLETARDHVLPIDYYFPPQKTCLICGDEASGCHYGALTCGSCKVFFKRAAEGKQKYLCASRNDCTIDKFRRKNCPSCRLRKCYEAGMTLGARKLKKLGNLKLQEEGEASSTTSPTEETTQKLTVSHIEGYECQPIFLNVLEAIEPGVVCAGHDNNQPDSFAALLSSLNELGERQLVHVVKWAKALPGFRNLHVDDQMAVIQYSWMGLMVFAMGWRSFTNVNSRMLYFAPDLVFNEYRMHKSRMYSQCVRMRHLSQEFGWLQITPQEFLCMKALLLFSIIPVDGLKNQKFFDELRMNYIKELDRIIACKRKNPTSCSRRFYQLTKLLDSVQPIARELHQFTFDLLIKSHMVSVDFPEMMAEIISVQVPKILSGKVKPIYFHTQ

Test [5] has the same target. The test is described as follows: qHTS assay to identify small molecule agonists of the androgen receptor (AR) signaling pathway (AID 743036; active means well fitted activation curve with a large enough effect in the signal ratio in the repeat runs, with a control signal flat, not every such curve was filed as active; the % refers to the signal ratio). A digest of the protocol: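 Screening used 2,000 AR-bla HEK293 cells per well, treated 16 h at 37C with test compounds in DMSO alongside positive and DMSO-only controls; beta-lactamase activity was then read by LiveBLAzer B/G FRET fluorescence after 2 h at room temperature.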

Test [6] shares this target. The test is described as follows: qHTS assay to identify small molecule agonists of the androgen receptor (AR) signaling pathway using the MDA cell line (AID 743040; further: nearly all actives have a fitted effect of over 20% in size). In a few lines: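 Testing was done with the MDA-kb2 AR-luc line, a human breast carcinoma stably transfected with MMTV-luciferase containing AR and GR response elements. Cells were exposed 16 h at 37C before ONE-Glo luminescence detection.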

A short description of test [7]: qHTS assay to identify small molecule antagonists of the androgen receptor (AR) signaling pathway using the MDA cell line - cell viability counter screen (AID 743041; further: nearly all actives have a fitted effect of over 45% in size; further: potency means the concentration at half of the fitted maximal effect). A digest of the protocol:
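Compound exposure lasted 16 h at 37C in MDA-kb2 AR-luc cells stimulated with R1881. Protease-based CellTiter-Fluor reagent was applied for the final 30 min and fluorescence measured.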

Test [8] deals with Androgen receptor (Homo sapiens) (UniProt P10275). The test is described as follows: qHTS assay to identify small molecule antagonists of the androgen receptor (AR) signaling pathway using the MDA cell line (AID 743042; further: nearly all actives have a fitted effect of over 55% in size). A digest of the protocol:
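MDA-kb2 breast carcinoma cells carrying MMTV-luciferase (AR/GR responsive) were co-treated with compounds and the agonist R1881 for 16 h at 37C. Inhibition read as ONE-Glo luminescence; CellTiter-Fluor fluorescence measured in parallel for cytotoxicity.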

Test [9] in a line: qHTS assay for identifying genotoxic compounds that show differential cytotoxicity against isogenic chicken DT40 cell lines with known DNA damage response pathways - Rad54/Ku70 mutant cell line (AID 743015). Further: nearly all actives have a fitted effect of over 60% in size. Further: potency means the concentration at half of the fitted maximal effect.
Test [10] is described as follows: qHTS assay for identifying genotoxic compounds that show differential cytotoxicity against isogenic chicken DT40 cell lines with known DNA damage response pathways - Rev3 mutant cell line (AID 743014). Further: nearly all actives have a fitted effect of over 55% in size. Further: potency means the concentration at half of the fitted maximal effect.

The text below walks through data of PubChem BioAssay (Tox21).

Each structure is given as a SMILES string. Unmarked numbers belong to inactive results. Records with an inconclusive call do not appear. Calls of active or inactive are those of the source. Unless noted, the call rests on the fitted dose curve; in most records, active means well fitted curve in the direction sought with a large enough effect in the repeat runs; inconclusive means weak or mixed curves; inactive means no such curve, though single readings can be large; an effect the other way counts as inactive or inconclusive.

Take `CCN1CCN(c2cc3c(cc2F)c(=O)c(C(=O)O)cn3C2CC2)CC1`: the outcome in test [1], in [3], in test [5] and in [8] was inactive. Further, the Potency result in [2], in [4], in test [6] and in test [7] was “inactive” throughout.
In the case of `CN(C)C(=O)C(CCN1CCC(O)(c2ccc(Cl)cc2)CC1)(c1ccccc1)c1ccccc1`, the call in test [1] was inactive. In addition, the Potency was 5.96 µM (active) in test [2], 10.6 µM (active) in test [9] and 24.8 µM (active) in test [7].
As to `CCC(C)OC(=O)N1CCCCC1CCO` (centres undefined), the compound was classed as inactive in test [1] and in [3]. For the same compound, the Potency entry in test [2], in [9] and in [7] was “inactive” throughout.
Turning to `COCCOC(=O)CC#N`, the outcome in test [1] was inactive. Also, the Potency entry in test [2] and in test [7] was “inactive” throughout.
Regarding `OC[C@H]1O[C@@H]2O[C@H]3[C@H](O)[C@@H](O)[C@@H](O[C@H]4[C@H](O)[C@@H](O)[C@@H](O[C@H]5[C@H](O)[C@@H](O)[C@@H](O[C@H]6[C@H](O)[C@@H](O)[C@@H](O[C@H]7[C@H](O)[C@@H](O)[C@@H](O[C@H]8[C@H](O)[C@@H](O)[C@@H](O[C@H]9[C@H](O)[C@@H](O)[C@@H](O[C@H]1[C@H](O)[C@H]2O)O[C@@H]9CO)O[C@@H]8CO)O[C@@H]7CO)O[C@@H]6CO)O[C@@H]5CO)O[C@@H]4CO)O[C@@H]3CO`, the call in test [1] and in test [3] was inactive. The Potency result in test [2], in [9] and in test [7] was “inactive” in each case.
With `CC(C)c1cccc(O)c1`, the result in test [1] and in test [3] was inactive. Moreover, the Potency result in [2], in test [9] and in test [7] was “inactive” throughout.
As for `Cc1ccccc1C(=O)O`, the compound was classed as inactive in [1] and in test [3]. In addition, the Potency result in test [2] and in [7] was “inactive” in each case.
On to `O=C1C(CCS(=O)c2ccccc2)C(=O)N(c2ccccc2)N1c1ccccc1` (centres undefined), for which the result in [1] and in [3] was inactive. Further, the Potency result in test [2] and in test [7] was “inactive” each time.
As for `COc1ccc(N=[N+]([O-])c2ccc(OC)cc2)cc1`, the call in [1] and in test [3] was inactive. Besides, the Potency result in test [2], in [9] and in test [7] was “inactive” in each case.
Consider `CC1=CC(C)C(C=O)C(C)C1` (centres undefined), for which the compound was called inactive in test [1] and in test [3]. Also, the Potency entry in test [2] and in test [7] was “inactive” throughout.
Regarding `CCCCN(CCO)CCO`, the outcome in [1] and in test [3] was inactive. Further, the Potency entry in test [2] and in test [7] was “inactive” each time.
Regarding `CCN1CCCC1CNC(=O)c1cc(S(N)(=O)=O)ccc1OC` (centres undefined), the outcome in [1], in test [3], in [5] and in test [8] was inactive. The Potency entry in [2], in [4], in test [6] and in [7] was “inactive” in each case.
As to `O=C(O)/C=C/c1ccc(Cn2ccnc2)cc1`, the compound was called inactive in test [1] and in [3]. Further, the Potency result in [2] and in test [7] was “inactive” throughout.
For `COC(=O)c1ccc(C(=O)OC)c(C(=O)OC)c1`, the call in [1] was inactive. The Potency entry in test [2], in test [9] and in [7] was “inactive” each time.
For `CC/C=C\C#N`, the compound was classed as inactive in test [1] and in test [3]. Moreover, the Potency entry in test [2], in [9] and in test [7] was “inactive” each time.
Regarding `C=CC(=O)N1CCOCC1`, the compound was called inactive in test [1] and in [3]. Further, the Potency entry in test [10], in test [9] and in test [7] was “inactive” in each case.
In the case of `CCn1cc(C(=O)O)c(=O)c2cc(F)c(N3CCN(C)CC3)cc21`, the compound was classed as inactive in test [1] and in test [3]. In test [7], the Potency result is “inactive”.
As for `CCCCCCCCCCCl`, the Potency result in [2], in test [10], in [9] and in test [7] was “inactive” in each case. Further, the outcome in test [3] was inactive.
For `CC(CCO)CCCC(C)(C)O` (centres undefined), the call in [1] was inactive. Moreover, the Potency in test [10] is 48.6 µM (active). In addition, in test [7], the Potency result was “inactive”.
As for `NS(=O)(=O)c1cc2c(cc1Cl)NC(CSCc1ccccc1)=NS2(=O)=O`, the compound was classed as inactive in [1]. In addition, the Potency entry in [2] and in [7] was “inactive” throughout.
Regarding `COc1nc(C)nc(N)n1`, the outcome in test [1] and in [3] was inactive. Moreover, the Potency entry in test [10], in [9] and in [7] was “inactive” throughout.
With `CO[Si](OC)(OC)OC`, the compound was called inactive in [1] and in test [3]. Further, the Potency result in test [7] is “inactive”.
For `C=CCOc1nc(OCC=C)nc(OCC=C)n1`, the outcome in [1] and in [3] was inactive.
For `CC1CCN(CCCC(=O)c2ccc(F)cc2)CC1`, the call in [1] and in test [3] was inactive. Moreover, in test [9], the Potency was 7.5 µM (active).
For `Cc1onc(-c2ccccc2)c1-c1ccc(S(N)(=O)=O)cc1`, the call in test [1] was inactive. The Potency result in test [10] and in test [7] was “inactive” in each case.
Take `CC1=CCC2C(C1)C2(C)C` (centres undefined): the call in [1], in test [3], in test [5] and in test [8] was inactive. For the same compound, the Potency result in [4], in test [6] and in [7] was “inactive” throughout.
